The values that follow come from PubChem BioAssay.

Assay [1] in a line: yeast TOR pathway RPL19A-GFP modulators, primary screen, cell-based, S. cerevisiae, multiplex flow cytometry (AID 1862; in the data active = percent of DMSO control GFP below about 86%;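 note: lower values mimic rapamycin by blocking the RPL19A rise seen in DMSO cells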). The conditions noted are these: S. cerevisiae RPL19A-GFP strain, flow cytometry fluorescence, 3 h; at 10 µM; stronger effect = lower value. (In general: Flow cytometry measures light scatter and fluorescence of single cells or particles in a stream.)
Assay [2] is described as follows: modulators of MEP2-GFP levels in yeast, primary screen, S. cerevisiae, multiplex flow cytometry (AID 1867;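 active = GFP response, as percent of the DMSO control, above the screen-wide mean plus 3 SD, about 139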;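 note: median GFP channel fluorescence of barcode-gated MEP2-GFP cells measured by flow cytometry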). The following applies: S. cerevisiae MEP2-GFP strain, 3 h, at 10 µM, stronger effect = higher value, 100% means same as DMSO wells.
A short description of assay [3]: modulators of CIT2-GFP expression in yeast, primary screen, S. cerevisiae, GFP fusion, multiplex flow cytometry (AID 1870;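 active = percent response above a set limit, the screen-wide mean plus 3 SD, cut at about 130% in these data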;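 note: barcoded CIT2-GFP strain pooled with four other GFP strains with rapamycin as positive control; median GFP fluorescence per well over plate mean of DMSO wells so 100% = DMSO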). The conditions noted are these: 3 h, at 10 µM, stronger effect = higher value.
The nature of assay [4]: modulators of LAP4-GFP expression in yeast, primary screen, S. cerevisiae, multiplex flow cytometry (AID 1873;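 active = GFP signal, as percent of the solvent control, above the screen mean plus 3 SD, about 149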). The following applies: 3 h, at 10 µM, stronger effect = higher value.
A short description of assay [5]: modulators of AGP1-GFP expression in yeast TOR pathway, primary screen, cell-based, multiplex flow cytometry, S. cerevisiae (AID 1887;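 active = GFP signal above the screen-wide mean plus 3 SD, that is over about 124.5% of the solvent control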;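 note: AGP1-GFP fusion strain of S. cerevisiae within a five-strain barcoded multiplex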). The following applies: 3 h, at 10 µM, stronger effect = higher value.
The nature of assay [6]: inhibitors of CD8+ T cell-vesicle binding, pilot screen, LFA-1/ICAM-1 modulator project, MLPCN validation set, flow cytometry (AID 2523;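 active = response below a set limit, under 55% cells CD8-positive and vesicle-bound, and CD8 cells' 90th-percentile brightness under 279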;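 for vesicle binding response: mean PE anti-B7-1 fluorescence of CD8+ cells relative to row control; 100% = QL9-loaded vesicles with DMSO vehicle in the same plate row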). The following applies: 2C mouse CD8+ T cells, at 7 µM, stronger effect = lower value; double positive events: measured here: CD8+/vesicle+ event percentage.
In assay [7] the target is Integrin beta-1 (Homo sapiens) + Integrin alpha-4 (Homo sapiens) (UniProt P13612+P05556). As to the kind of experiment: inhibition of HUTS-21 binding to VLA-4, pilot screen, VLA-4 allosteric modulator project, U937 cells, HUTS-21 mAb, flow cytometry, validation set (AID 2674;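 active = inhibition above 50%, about 3 SD of the validation set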;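 note: antibody binding induced by the VLA-4 ligand LDV present at three times its Kd; 0% = LDV ligand with antibody and no compound and 100% = antibody without LDV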). The following applies: HUTS-21 LIBS mAb binding, at 6.7 µM, stronger effect = higher value, binding induced by LDV ligand.

Assay [8] is described as follows: superoxide lowering in aged yeast cells, pilot screen, validation compound set (AID 2706;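 active = superoxide response below 65% of plate, a cut near 3 SD across the whole screen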;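 note: yeast exposed to compound for one week at 30 degrees C before staining; 100% = mean of all compound wells on the same plate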). The conditions noted are these: S. cerevisiae aging, superoxide DHE fluorescence; at 10 µM; stronger effect = lower value.
Assay [9] addresses Beta-adrenergic receptor kinase 1 (Homo sapiens) (UniProt P25098). Briefly: GRK2 binders displacing RNA aptamer, biochemical, validation, human GRK2, bead flow cytometry (AID 488806;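 active = aptamer binding inhibition above 30%, about 3 SD of noise from non-fluorescent compounds; inactive = inhibition at or below 30%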). The following applies: bead-bound GRK2, FAM-aptamer displacement, at 10 µM, stronger effect = higher value.
Assay [10] addresses Beta-2 adrenergic receptor (Homo sapiens) (UniProt P07550). Briefly: beta2AR agonists driving receptor internalization, pilot screen, cell-based, FAP fluorogen, flow cytometry, validation set (AID 504459;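 active = percent response above 42, roughly 3 SD of non-fluorescent test compounds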;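 note: agonist-driven loss of surface beta2AR via internalization measured by FAP dye flow cytometry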). The following applies: Am2.2-beta2AR cells, FAP surface receptor flow cytometry; at 10 µM; stronger effect = higher value.
Assay [11] deals with AP-2 complex subunit beta (Homo sapiens) (UniProt P63010). As to the kind of experiment: inhibitors of arrestin peptide binding to AP2, pilot screen, biochemical, validation set, GST-AP2 beads, flow cytometry (AID 504541;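 active = inhibition above 54%, about 3 SD of non-fluorescent compounds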;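 note: AP2 carries R879A mutation and is captured from E. coli lysate; bead-bound FITC arrestin peptide fluorescence measuring arrestin peptide binding to AP2; 0% = DMSO wells and 100% = excess unlabeled arrestin peptide control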). The following applies: FITC arrestin peptide, at 10 µM, stronger effect = higher value, AP2 beta2 appendage fragment, R879A mutant.
Assay [12] is described as follows: yeast V-ATPase proton transport modulators, S. cerevisiae, pHLuorin, HTS validation (AID 504600; in the data active = response above about 15%;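 note: plate controls were DMSO for no effect and reference compound for full effect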). The following applies: S. cerevisiae pHLuorin cytosolic pH, at 10 µM, stronger effect = higher value.
For assay [13], the system named is anti-desmoglein-3 scFv antibody binding to human DSG3. As to the kind of experiment: inhibitors of anti-DSG3 scFv binding to DSG3, pilot screen, biochemical, validation compound set, bead-based, flow cytometry (AID 588368;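 active = binding below the plate cutoff, the plate median minus 3 SD, with a reading above zero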;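 note: signal is the median channel fluorescence of bead-bound GFP antibody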). The conditions noted are these: Protein G beads, DSG3-Fc, scFv-GFP binding, at 10 µM, stronger effect = lower value.
The nature of assay [14]: inhibitors of fungal efflux pumps CDR1, CDR2, MDR1, pilot screen, validation compound set, multiplex, phenotypic (AID 588506).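 Note: Nile Red retained in cells so higher fluorescence means more efflux inhibition; 0 = negative control wells and 1 = enniatin B 25 µM full block.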 The conditions noted are these: S. cerevisiae pump-expressing triplex, Nile Red efflux flow cytometry; at 10 µM; stronger effect = higher value; the pumps come from Candida albicans.
In assay [15] the target is ATP-binding cassette sub-family B member 6 (Homo sapiens) (UniProt Q9NP58). As to the kind of experiment: ABCB6 transporter inhibitors, pilot screen, K562-ABCB6 cells, flow cytometry, validation set (AID 588550;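 active = inhibition above the screen-wide mean plus 3 SD, about 51%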;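 note: 0% = DMSO wells and 100% = benzethonium chloride 70 µM positive control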). The following applies: K562-ABCB6 porphyrin accumulation, 1 h, at 10 µM, stronger effect = higher value.
Assay [16] in a line: promoters of myeloid differentiation in arrested cells, primary screen, cell-based, GFP/MAC1 double positive, flow cytometry, validation set (AID 588685;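 active = differentiation response of at least 50%, scaled between solvent and reference control, from cells with both markers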;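 note: compound exposure lasts four days before antibody staining and flow analysis; 0% = DMSO wells and 100% = 5 µM fulvestrant positive control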). The following applies: ER-HoxA9 marrow cells, stronger effect = higher value, normalized: vehicle 0, fulvestrant 100.

The structures appear in SMILES notation. Records with an inconclusive call do not appear. Calls of active or inactive are those of the source.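 Rule for the calls, unless noted: active = efflux inhibition above 0.42, the validation set average plus 4 SD; inconclusive = no clear call, values can overlap the other calls; inactive = the rest.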

Chain of AP-2 complex subunit beta (Homo sapiens) (P63010 whole entry, looked up, the tested form may be a part, one chain of several): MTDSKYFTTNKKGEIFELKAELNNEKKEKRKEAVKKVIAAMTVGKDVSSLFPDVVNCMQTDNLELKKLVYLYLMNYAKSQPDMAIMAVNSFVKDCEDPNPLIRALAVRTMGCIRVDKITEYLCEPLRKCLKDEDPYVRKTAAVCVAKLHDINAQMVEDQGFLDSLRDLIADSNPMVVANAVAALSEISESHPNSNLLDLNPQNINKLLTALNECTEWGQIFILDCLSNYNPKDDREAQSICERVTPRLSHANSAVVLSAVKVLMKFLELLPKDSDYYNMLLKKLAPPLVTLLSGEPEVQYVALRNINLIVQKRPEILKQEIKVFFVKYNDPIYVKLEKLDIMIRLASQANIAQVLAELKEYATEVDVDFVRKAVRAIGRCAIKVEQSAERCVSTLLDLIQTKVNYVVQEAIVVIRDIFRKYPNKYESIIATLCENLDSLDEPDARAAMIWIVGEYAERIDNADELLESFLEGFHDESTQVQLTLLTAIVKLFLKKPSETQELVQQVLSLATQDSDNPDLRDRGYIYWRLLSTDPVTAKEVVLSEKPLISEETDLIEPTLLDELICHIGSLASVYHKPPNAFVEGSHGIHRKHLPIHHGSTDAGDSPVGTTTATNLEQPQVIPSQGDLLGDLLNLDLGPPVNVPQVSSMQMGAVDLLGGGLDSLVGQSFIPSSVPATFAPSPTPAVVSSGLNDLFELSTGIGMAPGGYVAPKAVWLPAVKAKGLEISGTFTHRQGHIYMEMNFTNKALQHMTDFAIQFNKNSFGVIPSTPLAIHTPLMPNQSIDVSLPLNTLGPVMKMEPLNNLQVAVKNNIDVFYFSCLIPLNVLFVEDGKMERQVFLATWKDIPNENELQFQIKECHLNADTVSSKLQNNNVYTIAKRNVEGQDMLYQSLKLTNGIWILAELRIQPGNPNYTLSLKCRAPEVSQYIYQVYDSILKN
Chain of Integrin beta-1 (Homo sapiens) + Integrin alpha-4 (Homo sapiens) (P05556 whole entry, looked up): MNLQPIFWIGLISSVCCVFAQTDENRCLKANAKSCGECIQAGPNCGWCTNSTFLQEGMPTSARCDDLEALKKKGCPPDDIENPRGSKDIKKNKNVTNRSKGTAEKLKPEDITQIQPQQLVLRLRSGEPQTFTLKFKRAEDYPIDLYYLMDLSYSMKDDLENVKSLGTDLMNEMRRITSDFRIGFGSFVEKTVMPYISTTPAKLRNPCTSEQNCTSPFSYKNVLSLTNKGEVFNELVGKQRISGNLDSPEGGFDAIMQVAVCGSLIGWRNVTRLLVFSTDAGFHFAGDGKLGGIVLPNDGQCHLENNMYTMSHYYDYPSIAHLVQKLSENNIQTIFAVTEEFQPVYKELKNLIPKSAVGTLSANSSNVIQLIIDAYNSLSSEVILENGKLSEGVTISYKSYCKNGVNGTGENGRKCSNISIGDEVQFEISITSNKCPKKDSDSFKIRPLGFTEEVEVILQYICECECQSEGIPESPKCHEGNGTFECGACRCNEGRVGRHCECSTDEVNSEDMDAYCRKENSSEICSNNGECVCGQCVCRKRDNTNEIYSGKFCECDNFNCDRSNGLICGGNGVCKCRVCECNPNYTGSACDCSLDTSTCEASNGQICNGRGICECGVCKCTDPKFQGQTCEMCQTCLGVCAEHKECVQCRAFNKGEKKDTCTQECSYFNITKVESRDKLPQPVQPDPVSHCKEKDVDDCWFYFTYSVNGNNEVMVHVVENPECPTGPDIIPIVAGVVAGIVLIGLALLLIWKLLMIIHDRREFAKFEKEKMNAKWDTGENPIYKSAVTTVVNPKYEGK
Chain of Integrin beta-1 (Homo sapiens) + Integrin alpha-4 (Homo sapiens) (P13612 whole entry, looked up): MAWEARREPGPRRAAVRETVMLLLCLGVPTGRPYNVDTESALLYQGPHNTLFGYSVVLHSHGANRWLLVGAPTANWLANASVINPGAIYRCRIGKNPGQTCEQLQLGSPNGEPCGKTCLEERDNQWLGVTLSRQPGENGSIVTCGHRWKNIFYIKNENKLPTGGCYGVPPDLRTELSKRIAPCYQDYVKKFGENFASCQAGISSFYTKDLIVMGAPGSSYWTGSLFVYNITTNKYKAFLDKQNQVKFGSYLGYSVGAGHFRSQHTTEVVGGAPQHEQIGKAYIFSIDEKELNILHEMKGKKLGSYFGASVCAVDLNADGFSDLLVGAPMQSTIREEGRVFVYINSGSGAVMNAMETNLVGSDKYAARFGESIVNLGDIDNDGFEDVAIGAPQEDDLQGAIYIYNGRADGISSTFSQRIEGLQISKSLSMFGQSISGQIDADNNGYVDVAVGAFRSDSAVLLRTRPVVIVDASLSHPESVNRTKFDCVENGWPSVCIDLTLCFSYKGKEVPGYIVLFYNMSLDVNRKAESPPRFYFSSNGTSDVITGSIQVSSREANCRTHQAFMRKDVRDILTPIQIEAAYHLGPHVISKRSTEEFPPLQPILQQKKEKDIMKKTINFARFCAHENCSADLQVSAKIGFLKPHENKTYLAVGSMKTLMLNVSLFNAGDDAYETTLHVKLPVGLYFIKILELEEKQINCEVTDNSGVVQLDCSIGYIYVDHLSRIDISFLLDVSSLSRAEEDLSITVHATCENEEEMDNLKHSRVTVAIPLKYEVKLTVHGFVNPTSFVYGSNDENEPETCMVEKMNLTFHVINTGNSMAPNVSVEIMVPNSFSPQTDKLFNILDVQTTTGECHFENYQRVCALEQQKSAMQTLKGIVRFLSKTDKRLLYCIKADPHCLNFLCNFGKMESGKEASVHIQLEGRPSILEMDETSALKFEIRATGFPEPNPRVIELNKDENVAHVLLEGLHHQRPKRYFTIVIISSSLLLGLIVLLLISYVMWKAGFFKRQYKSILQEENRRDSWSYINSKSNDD
Chain of Beta-2 adrenergic receptor (Homo sapiens) (P07550 whole entry, looked up): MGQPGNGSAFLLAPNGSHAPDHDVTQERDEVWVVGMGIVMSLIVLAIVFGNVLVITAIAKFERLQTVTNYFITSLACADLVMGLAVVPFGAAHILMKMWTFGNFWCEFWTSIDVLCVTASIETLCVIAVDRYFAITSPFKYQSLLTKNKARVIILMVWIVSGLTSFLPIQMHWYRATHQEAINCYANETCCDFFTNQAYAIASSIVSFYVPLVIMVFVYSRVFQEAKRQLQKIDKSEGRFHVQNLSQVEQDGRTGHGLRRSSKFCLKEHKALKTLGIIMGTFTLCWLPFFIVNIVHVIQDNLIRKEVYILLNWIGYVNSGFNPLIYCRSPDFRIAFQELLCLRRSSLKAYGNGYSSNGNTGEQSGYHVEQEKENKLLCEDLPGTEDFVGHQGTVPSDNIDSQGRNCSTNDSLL
Chain of Beta-adrenergic receptor kinase 1 (Homo sapiens) (P25098 whole entry, looked up): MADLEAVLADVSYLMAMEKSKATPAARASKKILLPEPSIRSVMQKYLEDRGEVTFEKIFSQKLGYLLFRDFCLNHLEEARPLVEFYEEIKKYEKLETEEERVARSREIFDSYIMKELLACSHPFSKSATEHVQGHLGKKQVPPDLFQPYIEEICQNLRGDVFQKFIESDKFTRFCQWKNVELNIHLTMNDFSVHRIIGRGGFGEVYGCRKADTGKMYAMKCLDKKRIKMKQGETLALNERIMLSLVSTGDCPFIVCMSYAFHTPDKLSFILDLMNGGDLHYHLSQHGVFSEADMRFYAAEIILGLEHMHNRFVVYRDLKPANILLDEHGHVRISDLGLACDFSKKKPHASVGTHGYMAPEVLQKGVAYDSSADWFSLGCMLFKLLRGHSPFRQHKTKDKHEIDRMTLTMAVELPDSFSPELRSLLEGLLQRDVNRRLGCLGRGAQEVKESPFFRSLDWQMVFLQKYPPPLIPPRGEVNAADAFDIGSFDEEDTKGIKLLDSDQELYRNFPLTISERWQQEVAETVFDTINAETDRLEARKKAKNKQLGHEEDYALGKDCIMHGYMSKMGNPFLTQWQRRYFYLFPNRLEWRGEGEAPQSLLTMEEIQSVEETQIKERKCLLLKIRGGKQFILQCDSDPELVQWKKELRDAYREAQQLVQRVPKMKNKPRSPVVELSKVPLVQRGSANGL
Chain of ATP-binding cassette sub-family B member 6 (Homo sapiens) (Q9NP58 whole entry, looked up): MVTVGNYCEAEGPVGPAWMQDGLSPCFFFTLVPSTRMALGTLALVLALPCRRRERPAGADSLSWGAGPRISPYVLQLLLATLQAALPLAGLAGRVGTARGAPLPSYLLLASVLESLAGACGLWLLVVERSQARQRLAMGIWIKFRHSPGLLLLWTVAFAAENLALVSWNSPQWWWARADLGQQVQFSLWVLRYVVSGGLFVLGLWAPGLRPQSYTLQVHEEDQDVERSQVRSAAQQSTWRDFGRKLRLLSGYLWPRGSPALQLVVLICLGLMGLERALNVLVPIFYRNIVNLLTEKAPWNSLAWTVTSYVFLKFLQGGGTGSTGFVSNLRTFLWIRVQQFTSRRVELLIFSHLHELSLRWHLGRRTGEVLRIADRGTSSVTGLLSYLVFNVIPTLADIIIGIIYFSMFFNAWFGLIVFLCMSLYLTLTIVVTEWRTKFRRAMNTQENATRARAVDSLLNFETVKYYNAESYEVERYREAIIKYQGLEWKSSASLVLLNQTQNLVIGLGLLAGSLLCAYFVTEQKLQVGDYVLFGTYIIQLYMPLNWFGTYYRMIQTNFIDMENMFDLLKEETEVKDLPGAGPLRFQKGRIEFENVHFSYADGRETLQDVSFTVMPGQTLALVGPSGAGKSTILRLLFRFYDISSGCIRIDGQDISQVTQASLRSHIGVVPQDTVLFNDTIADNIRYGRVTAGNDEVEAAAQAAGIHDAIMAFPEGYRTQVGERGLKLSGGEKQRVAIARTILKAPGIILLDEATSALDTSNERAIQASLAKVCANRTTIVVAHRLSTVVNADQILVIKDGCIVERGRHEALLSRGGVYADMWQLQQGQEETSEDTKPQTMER

`CC(=O)N[C@@H](CS)C(=O)O`: in [1], the percent of DMSO control GFP was 101% (inactive). Besides, the GFP response vs DMSO was 111% (inactive) in [2] and 131% (inactive) in assay [4]. In addition, the percent response of DMSO control in assay [3] was 95.8% (inactive). Also, the GFP response, % of DMSO in assay [5] is 101% (inactive). Moreover, the double positive events in assay [6] came out at 64.2%. For the same compound, in assay [6], the vesicle binding response was 159% (inactive). Further, the inhibition in [7] is -3.16% (inactive); in assay [11], -18.7% (inactive); in [15], 19% (inactive). Moreover, the superoxide response (% of plate) in assay [8] is 89.1% (inactive). The aptamer binding inhibition in assay [9] is 5% (inactive). The response in assay [10] was 7.69% (inactive); in [12], 0.13% (inactive). In addition, the binding (% of control) in [13] is 104% (inactive). Further, the efflux inhibition (fraction of control) in [14] was -0.03 (inactive). For the same compound, in [16], the differentiation response was 7.2% (inactive).

Regarding `COc1cccc2c(=O)c3ccccc3oc12`, the percent of DMSO control GFP in assay [1] was 93.9% (inactive). For the same compound, the GFP response vs DMSO in assay [2] was 117% (inactive); in assay [4], 74.3% (inactive). Also, the percent response of DMSO control in assay [3] is 111% (inactive). In addition, the GFP response, % of DMSO in assay [5] is 88% (inactive). In assay [6], this compound gave a double positive events of 61.1%. Also, the vesicle binding response in assay [6] was 134% (inactive). Besides, the results for the inhibition in assay [7], in [11] and in [15] were -9.06% (inactive), -2.99% (inactive) and 15% (inactive), respectively. For the same compound, in assay [8], the superoxide response (% of plate) is 109% (inactive). Moreover, the aptamer binding inhibition in assay [9] was 2% (inactive). The values for the response in assay [10] and in assay [12] were -12.3% (inactive) and 0.55% (inactive), respectively. For the same compound, the binding (% of control) in assay [13] was 96% (inactive). Further, in assay [14], the efflux inhibition (fraction of control) is 0.27 (inactive). Moreover, the differentiation response in assay [16] was -3.28% (inactive).

As for `COC(=O)[C@@H](N)CS`, the percent of DMSO control GFP in assay [1] is 102% (inactive). Moreover, the GFP response vs DMSO is 102% (inactive) in assay [2] and 95.1% (inactive) in [4]. Further, the percent response of DMSO control in assay [3] was 98.2% (inactive). In addition, the GFP response, % of DMSO in assay [5] was 103% (inactive). For the same compound, the double positive events in [6] was 60.5%. The vesicle binding response in assay [6] is 61.8% (inactive). Besides, the values for the inhibition in assay [7], in assay [11] and in [15] were -3.18% (inactive), -20.1% (inactive) and 4% (inactive), respectively. Besides, in assay [8], the superoxide response (% of plate) was 101% (inactive). Moreover, the aptamer binding inhibition in assay [9] is 8% (inactive). Besides, the response in assay [10] is 15.2% (inactive); in [12], 0.91% (inactive). The binding (% of control) in [13] is 95.6% (inactive). In assay [14], the efflux inhibition (fraction of control) is 0.2 (inactive). The differentiation response in [16] is -3.4% (inactive).

With `C/C(=N\NC(=O)c1ccccc1[N+](=O)[O-])c1ccc(Br)s1`, the percent of DMSO control GFP in assay [1] was 98.4% (inactive). The GFP response vs DMSO in [2] is 107% (inactive); in assay [4], 100% (inactive). Besides, the percent response of DMSO control in [3] is 107% (inactive). Moreover, the GFP response, % of DMSO in [5] was 101% (inactive). In [6], this compound displayed a double positive events of 57.5%. The vesicle binding response in assay [6] is 94.2% (inactive). The inhibition is 0.25% (inactive) in assay [7], 7.49% (inactive) in assay [11] and -10% (inactive) in [15]. In assay [8], the superoxide response (% of plate) was 97.9% (inactive). Moreover, the aptamer binding inhibition in assay [9] was 2% (inactive). Further, the response in [10] is -0.6% (inactive); in [12] it was -4.2% (inactive). For the same compound, in [13], the binding (% of control) was 95.7% (inactive). Also, in assay [14], the efflux inhibition (fraction of control) is -0.235 (inactive). In addition, in assay [16], the differentiation response is -4.57% (inactive).

Regarding `Cc1ccc2nc(NC3=NC(CC(=O)O)C(=O)N3)nc(C)c2c1` (stereo not given), the percent of DMSO control GFP in assay [1] was 105% (inactive). Moreover, the GFP response vs DMSO in assay [2] was 100% (inactive); in assay [4], 93.3% (inactive). Also, in assay [3], the percent response of DMSO control is 106% (inactive). Moreover, the GFP response, % of DMSO in assay [5] was 106% (inactive). This compound also had a double positive events in assay [6] of 65.9%. For the same compound, in assay [6], the vesicle binding response was 214% (inactive). Moreover, the inhibition is 0.58% (inactive) in assay [7], 8.29% (inactive) in [11] and 6% (inactive) in [15]. In addition, the superoxide response (% of plate) in assay [8] is 96.2% (inactive). Also, the aptamer binding inhibition in [9] is 2% (inactive). Also, the response in [10] is -2.27% (inactive); in [12], 2.1% (inactive). In addition, in assay [13], the binding (% of control) was 96.1% (inactive). For the same compound, in assay [14], the efflux inhibition (fraction of control) was 0.36 (inactive). In [16], the differentiation response is 9.04% (inactive).

In general, inhibition refers to the relative decrease from the control value, in per cent.
